Consider 50 molecules from PubChem BioAssay (EPA / NIEHS).

Assay [1] concerns the target Nucleoli Translocation, AR (gene 367) (UniProt P10275). The assay is described as follows: UPITT_HCI_U2OS_AR_TIF2_Nucleoli_Antagonist: University of Pittsburgh U2OS Androgen Receptor-Transcriptional Intermediary Factor 2 (AR-TIF2) Antagonism High Content Imaging Assay for Nucleoli Translocation (AID 2283997; active = hit-call score of the fitted dose curve at least 0.9, where 1 is the maximum). The method, boiled down:
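Measured quantity was AR-RFP fluorescence localized to nucleoli in engineered U2OS cells also bearing TIF2-GFP, acquired on automated high-content imagers. Primary testing used 20 uM compound; actives were confirmed in triplicate wells.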

Assay [2] shares this target. The assay is described as follows: UPITT_HCI_U2OS_AR_TIF2_Nucleoli_Agonist: University of Pittsburgh U2OS Androgen Receptor-Transcriptional Intermediary Factor 2 (AR-TIF2) Agonism High Content Imaging Assay for Nucleoli Translocation (AID 2283998; active = hit-call score of the fitted dose curve at least 0.9, where 1 is the maximum). The method, boiled down:
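RFP-AR / GFP-TIF2 cells; cpds diluted in serum-free medium; single-point screen 20 uM final (0.2% DMSO), actives confirmed in triplicate; conc-response 0.195–50 uM final (0.5% DMSO). Readout: nucleolar red fluorescence, positive direction vs DMSO.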

The target of assay [3] is Ratio of Nucleoli Translocation and Cytoplasm, AR (gene 367) (UniProt P10275). In words: UPITT_HCI_U2OS_AR_TIF2_Nucleoli_Cytoplasm_Ratio_Antagonist: University of Pittsburgh U2OS Androgen Receptor-Transcriptional Intermediary Factor 2 (AR-TIF2) Antagonism High Content Imaging Assay for Ratio of Nucleoli Translocation and Cytoplasm (AID 2283999; active = hit-call score of the fitted dose curve at least 0.9, where 1 is the maximum;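 note: antagonists lower the DHT-driven ratio of nucleolar to cytoplasmic red signal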). The method, boiled down:
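High-content imaging quantifies the red nucleolar:cytoplasmic fluorescence ratio in U2OS cells with AR-RFP and TIF2-GFP. Final concentrations are 20 uM (screen) or 0.195–50 uM (dose response), analysed against DHT as baseline.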

Assay [4] in a line: CCTE_Shafer_MEA_acute_spike_number: CCTE's Neural Acute Assay for Total Number of Spikes, Shafer Lab (AID 2284008).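 For AC50: curve fitted for decrease in spike count so AC50 reflects inhibitors.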 In outline:
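Rat cortical cultures, DIV 13/15, 37 C. 40 min baseline rec, cpd 0.03-40 uM, 40 min post-dose rec. Band-pass 300-5000 Hz, spike threshold 8x rms; % change in spike count per well, DMSO neg ctrl, loss-of-signal fit.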

Assay [5] is described as follows: CCTE_Shafer_MEA_acute_firing_rate_mean: CCTE's Neural Acute Assay for Mean Firing Rate, Shafer Lab (AID 2284009).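 Note: analyzed for loss of signal so actives lower firing rate relative to DMSO.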 In outline: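 Percent change in well-mean firing rate was derived from extracellular spikes detected at 8x rms noise (300-5000 Hz band-pass) before and after a 40-min compound exposure. Cultures were primary rat cortical neurons, tested at 0.03-40 uM.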

Assay [6] can be described thus: CCTE_Simmons_MITO_max_resp_rate: CCTE's HepG2 Seahorse XF Respirometric Screening Assay at Maximal Respiratory State [uncoupled], Simmons Lab (AID 2284002). The conditions noted are these: actives raise or lower the signal. The method, boiled down: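 HepG2, Seahorse XF96, maximal OCR post-FCCP. Cpd 125 nM–100 uM final (7 conc), n=3 biological. Kinetic reads every 6 min (3 min mix/3 min measure) over 72 min; fit bidirectional vs DMSO.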

A short description of assay [7]: CCTE_Simmons_MITO_inhib_resp_rate: CCTE's HepG2 Seahorse XF Respirometric Screening Assay at Inhibited Respiratory State [full ETC block], Simmons Lab (AID 2284006). The conditions noted are these: actives raise or lower the signal. In outline:
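Inhibited respiration was taken as HepG2 oxygen consumption after rotenone/antimycin A, which followed test-compound and FCCP injections. Chemicals were tested at seven final concentrations from 125 nM to 100 uM. Activity was fitted bidirectionally relative to DMSO.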

Assay [8] can be described thus: CCTE_Simmons_MITO_basal_resp_rate: CCTE's HepG2 Seahorse XF Respirometric Screening Assay at Basal Respiratory State, Simmons Lab (AID 2284001). The conditions noted are these: actives raise or lower the signal. The method, boiled down: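 HepG2 respirometry; 7-pt titration 125 nM–100 uM final; kinetic OCR at 6 min intervals for 72 min; n=3 biological, technical singles; DMSO baseline, gain or loss fit; fenpyroximate (decrease) and 2,4-DNP (increase) controls.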

Assay [9] in a line: CCTE_Simmons_MITO_viability: CellTiter-Glo Viability Assessment for CCTE's HepG2 Seahorse XF Respirometric Screening Assay [post-hoc], Simmons Lab (AID 2284007; active = hit-call score of the fitted dose curve at least 0.9, where 1 is the maximum;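 for AC50: cells exposed to chemical for 90 min before the ATP read; actives lower ATP signal relative to DMSO baseline meaning reduced viability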). In outline:
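HepG2 cells; test chemical 7 conc. (125 nM–100 uM final) × 90 min; then luminescent ATP detection. DMSO vehicle. Positive control dichlone, 8 conc. from 10 nM to 100 uM final. Loss-of-signal endpoint.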
In general terms: Cellular ATP, detected with luciferase, serves as a proxy for viable cell number.

The test system of another assay is DIO1 (gene 1733). In words: CCTE_GLTED_hDIO1: CCTE's human Deiodinase 1 (DIO1) Inhibition Assay, Great Lakes Toxicology and Ecology Division (GLTED) Lab (AID 2283987; active = hit-call score of the fitted dose curve at least 0.9, where 1 is the maximum;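 note: isolated human DIO1 enzyme in a cell-free setup rather than cells; enzyme activity read as free iodide liberated from substrate via Sandell-Kolthoff colorimetry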). The method, boiled down: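 Steps: human DIO1 enzyme plus test chemical, 3 h incubation; free iodide then quantified in a second Sandell-Kolthoff step by absorbance. DMSO served as negative control and baseline.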

One may read the AC50 as the midpoint of the concentration-response curve, whichever way the signal moves.

Values joined by “and” are separate entries in the source; they are usually repeats but may differ in a detail not shown here. Identical values can stand only once. Results filed as inconclusive are left out. Active and inactive are the calls of the source. Rule for the calls, unless noted: active = hit-call score of the fitted dose curve at least 0.9, where 1 is the maximum; inactive = score below 0.9.

Chain of Nucleoli Translocation, AR (gene 367) (P10275 whole entry, looked up): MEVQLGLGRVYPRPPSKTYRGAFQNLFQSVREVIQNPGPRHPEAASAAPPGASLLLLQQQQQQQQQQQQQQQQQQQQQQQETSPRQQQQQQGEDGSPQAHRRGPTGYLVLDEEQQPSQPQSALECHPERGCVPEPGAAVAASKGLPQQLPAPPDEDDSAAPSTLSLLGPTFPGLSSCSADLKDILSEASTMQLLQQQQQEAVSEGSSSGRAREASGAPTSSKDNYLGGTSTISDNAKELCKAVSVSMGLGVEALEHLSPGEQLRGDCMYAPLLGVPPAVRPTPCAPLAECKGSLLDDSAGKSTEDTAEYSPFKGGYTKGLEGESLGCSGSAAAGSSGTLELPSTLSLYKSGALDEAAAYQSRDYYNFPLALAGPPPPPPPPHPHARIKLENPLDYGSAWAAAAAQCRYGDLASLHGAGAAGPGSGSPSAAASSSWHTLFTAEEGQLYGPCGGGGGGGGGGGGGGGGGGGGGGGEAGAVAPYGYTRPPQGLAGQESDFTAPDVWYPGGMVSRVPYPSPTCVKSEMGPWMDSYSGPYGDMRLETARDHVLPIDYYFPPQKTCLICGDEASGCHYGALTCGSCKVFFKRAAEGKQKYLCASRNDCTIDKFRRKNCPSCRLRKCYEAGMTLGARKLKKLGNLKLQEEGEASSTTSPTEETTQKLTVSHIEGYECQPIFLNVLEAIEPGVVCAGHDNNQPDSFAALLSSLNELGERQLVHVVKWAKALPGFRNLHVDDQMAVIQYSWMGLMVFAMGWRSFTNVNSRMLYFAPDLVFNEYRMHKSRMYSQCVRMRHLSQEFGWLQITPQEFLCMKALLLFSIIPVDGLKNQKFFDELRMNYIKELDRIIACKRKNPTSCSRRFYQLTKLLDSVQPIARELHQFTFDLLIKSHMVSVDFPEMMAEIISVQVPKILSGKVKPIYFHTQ
Chain of Ratio of Nucleoli Translocation and Cytoplasm, AR (gene 367) (P10275 whole entry, looked up): as above

In the case of `Cc1ccc(C)c(O)c1C`, the outcome in [1], in [2], in [3], in assay [4] and in assay [5] was inactive.

As for `CC(=O)Oc1ccccc1C(=O)O`, the outcome in assay [2], in assay [4] and in [5] was inactive.

Turning to `CCCCCC(=O)O`, the result in assay [2] was inactive.

On to `COc1cc(/C=C/C(=O)CC(=O)/C=C/c2ccc(O)c(OC)c2)ccc1O`, for which the result in assay [2] was inactive. Moreover, the AC50 in assay [3] was 5.79 µM (active).

For `COc1ccc(S(=O)(=O)N2C(=O)[C@@](c3ccccc3OC)(N3C[C@H](O)C[C@H]3C(=O)N(C)C)c3cc(Cl)ccc32)c(OC)c1`, the result in assay [1], in assay [2], in [3], in assay [6] and in [7] was inactive. In addition, the AC50 in [4] and in assay [5] was 31.8 µM (active) in each case.

In the case of `COc1ccc(C)cc1N`, the molecule was called inactive in assay [1] and in assay [3].

With `O=C(O)Cc1ccccc1Nc1c(Cl)cccc1Cl`, the molecule was classed as inactive in [1], in assay [2] and in assay [3].

Consider `Cc1cccc(C)c1O`, for which the call in assay [1], in assay [2] and in [3] was inactive.

Consider `Cc1ccc(C)c(C)c1`, for which the molecule was classed as inactive in assay [1], in [2] and in assay [3].

In the case of `COc1ccc2c(c1)c(CC(=O)O)c(C)n2C(=O)c1ccc(Cl)cc1`, the outcome in [2], in [3], in [6], in assay [7], in [9] and in [4] was inactive. Besides, the result in [5] was inactive. Moreover, the AC50 in assay [8] is 13.4 µM (active).

Turning to `Cc1cccc([N+](=O)[O-])c1C`, the call in assay [1] and in assay [3] was inactive.

As for `CCCc1cc(=O)[nH]c(=S)[nH]1`, the concentration at half-maximal activity (AC50) in the assay on DIO1 (gene 1733) was 3.82 µM (active) and 5.5 µM (active). In addition, the call in [4] and in assay [5] was inactive.

`Cc1ccccc1Cl`: the molecule was called inactive in assay [1] and in assay [2].

With `CNC(=O)[C@H]1O[C@@H](n2cnc3c(NCc4cc(Cl)ccc4OCc4cc(C)no4)ncnc32)[C@H](O)[C@@H]1N`, the molecule was classed as inactive in assay [1], in assay [2] and in assay [3].

Turning to `CCCCCCCCCCC`, the call in assay [1] was inactive.

In the case of `CC(C)(C)c1cc(O)c(C(C)(C)C)cc1O`, the molecule was classed as inactive in assay [1], in [2], in assay [7] and in assay [9]. The AC50 in assay [8] is 18.3 µM (active); in assay [6], 36.7 µM (active); in assay [4], 25.9 µM (active); in assay [5], 25.9 µM (active).

With `CCCCC(CC)COC(=O)CC(C(=O)OCC(CC)CCCC)S(=O)(=O)O` (centres undefined), the AC50 is 96.2 µM (active) in the assay on DIO1 (gene 1733), 85.2 µM (active) in assay [6] and 56.1 µM (active) in [9]. For the same molecule, the outcome in assay [8] and in [7] was inactive.

`Cc1ccc(N(C)C)cc1`: the call in assay [1], in assay [2] and in assay [3] was inactive.

As to `Cc1nc(-c2ccc3c(c2)CCN(CCC2CCC(NC(=O)/C=C/c4ccc(F)cc4)CC2)CC3)no1` (centres undefined), the call in assay [1], in [2] and in assay [3] was inactive.

As for `COCCOCCOC`, the molecule was called inactive in assay [1] and in [2].

On to `Cc1cc(=O)[nH]c(=S)[nH]1`, for which the AC50 in the assay on DIO1 (gene 1733) was 16.4 µM (active).

For the molecule `COc1cc(-c2nc(NC(=O)c3cc4cc(C)cc(C)c4n3CC(=O)O)sc2CCC2CCCCC2)c(OC)cc1Cl`, the AC50 in [1] is 11.4 µM (active). Besides, the call in assay [2] and in assay [3] was inactive.

On to `CCOc1ccc2c(c1)C(C)=CC(C)(C)N2`, for which the AC50 in assay [1] was 50 µM (active). Moreover, the call in assay [2] and in assay [3] was inactive.

Regarding `COc1cc(C=O)ccc1O`, the result in assay [1], in assay [2] and in assay [3] was inactive.

As to `CN[C@H]1CC[C@@H](c2ccc(Cl)c(Cl)c2)c2ccc(S(N)(=O)=O)cc21`, the figures for the AC50 in [1], in assay [2] and in assay [8] were 50 µM (active), 12.8 µM (active) and 25.6 µM (active), respectively. For the same molecule, the outcome in assay [3], in [6], in assay [7], in [9], in [4] and in assay [5] was inactive.

As for `CCCCCCCCCCCCCCCCCC(=O)O`, the molecule was called inactive in [4] and in assay [5].

With `COc1cc(S(=O)(=O)O)c(C)cc1N=Nc1c(O)ccc2cc(S(=O)(=O)O)ccc12`, the AC50 is 38.7 µM (active) in assay [8], 23.8 µM (active) in [7] and 50 µM (active) in [9]. Moreover, the call in assay [6] was inactive.

Turning to `C[Si]1(C)O[Si](C)(C)O[Si](C)(C)O[Si](C)(C)O1`, the molecule was called inactive in assay [4] and in assay [5].

On to `NCC1(Cc2noc(=O)[nH]2)CCCCC1`, for which the molecule was classed as inactive in [4] and in assay [5].

With `CN1CCCC1=O`, the molecule was classed as inactive in [4] and in [5].

With `CCCCCCCCCCO`, the call in [4] and in [5] was inactive.

Turning to `NS(=O)(=O)c1cc2c(cc1Cl)NCNS2(=O)=O`, the result in assay [4] and in assay [5] was inactive.

With `O=C(O)CCCCC(=O)O`, the call in assay [4] and in [5] was inactive.

Regarding `Cc1oc(-c2ccccc2)nc1CCOc1cccc2c1ccn2CCC(=O)O`, the AC50 in assay [8] was 3.11 µM (active). In addition, the outcome in assay [6], in assay [7] and in [9] was inactive.

For `Clc1cc(Cl)c(Cl)cc1Cl`, the molecule was classed as inactive in [4] and in assay [5].

On to `FC(F)(F)C(F)(F)C(F)(F)C(F)(F)C(F)(F)C(F)(F)CCI`, for which the molecule was called inactive in assay [4] and in [5].

With `Cc1ccc(C(C)C)c(O)c1`, the outcome in [4] and in assay [5] was inactive.

For the molecule `Cc1cc(NC(=O)C(=O)O)cc(C)c1Oc1ccc(O)c2c1CCC2`, in assay [3], the outcome was inactive.

As to `C=CCOC(=O)c1ccccc1C(=O)OCC=C`, the AC50 in [8] is 36.2 µM (active). Further, the molecule was classed as inactive in [6], in assay [7], in [9], in assay [4] and in assay [5].

Take `CNCc1cc(F)ccc1Oc1ccc(Cl)c(Cl)c1`: the AC50 was 3.97 µM (active) in assay [4] and 2.55 µM (active) in assay [5].

On to `Cc1cccc(Nc2cc(Cl)nc(SCC(=O)O)n2)c1C`, for which the molecule was classed as inactive in assay [8], in [6], in [7] and in [9].

Consider `Nc1ccccc1N`, for which the molecule was called inactive in [4] and in assay [5].

Take `C=CCc1ccc(O)c(OC)c1`: the molecule was classed as inactive in [4] and in assay [5].

With `CC(=O)C(C)=CC1C(C)=CCCC1(C)C` (centres undefined), the molecule was classed as inactive in assay [4] and in assay [5].

On to `Cc1c(C(=O)O)c(O)cc2c1C(=O)c1c(O)c([C@@H]3O[C@H](CO)[C@@H](O)[C@H](O)[C@H]3O)c(O)c(O)c1C2=O`, for which the molecule was classed as inactive in [8] and in [6]. Besides, the values for the AC50 in [7] and in [9] were 3.25 µM (active) and 40.1 µM (active), respectively.

Turning to `Cc1ccc2ncccc2c1`, the molecule was classed as inactive in [4] and in [5].

Take `c1cc(-c2ccncc2)ccn1`: the molecule was classed as inactive in assay [4] and in assay [5].

Consider `Nc1ccc2c(c1)C(=O)c1ccccc1C2=O`, for which the molecule was classed as inactive in assay [4] and in assay [5].

For the molecule `Nc1nc(N)c2nc(CNc3ccc(C(=O)N[C@@H](CCC(=O)O)C(=O)O)cc3)cnc2n1`, the molecule was classed as inactive in assay [4] and in [5].

For the molecule `CCOC(=O)C(C)(C)Oc1ccc(Cl)cc1`, the molecule was called inactive in assay [4] and in assay [5].
